This is part of a sample that, as a whole, favours compounds with a hit. Of some 83,000 tested, about 20% had one in any assay.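 Cell lines were cultured in 96-well plates, exposed to a single compound concentration, and assessed for percent growth 48 hours later.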 Unmarked numbers belong to inactive results. Calls of active or inactive are those of the source. Rule for the calls: active = growth percent below 10; inactive = the rest.
Experiments:
Test in all cases: NCI-60 one-dose screen, 48 h (100 = growth as untreated, 0 = no growth, -100 = all killed)
Details in all cases: 10 µM unless noted
NCI-H226 lung = system: NCI-H226 lung
NCI-H322M lung = system: NCI-H322M lung
HOP-62 NSCLC = system: HOP-62 NSCLC
NCI-H460 lung = system: NCI-H460 lung
HOP-92 NSCLC = system: HOP-92 NSCLC
NCI-H522 lung = system: NCI-H522 lung
A549/ATCC NSCLC = system: A549/ATCC NSCLC
786-0 renal = system: 786-0 renal
COLO 205 colon = system: COLO 205 colon
DU-145 prostate = system: DU-145 prostate
K-562 leukemia = system: K-562 leukemia
MALME-3M melanoma = system: MALME-3M melanoma
MDA-MB-231 breast = system: MDA-MB-231 breast
RXF 393 renal = system: RXF 393 renal
SF-268 CNS = system: SF-268 CNS
SF-295 CNS = system: SF-295 CNS
SF-539 CNS = system: SF-539 CNS
UACC-257 melanoma = system: UACC-257 melanoma
M14 melanoma = system: M14 melanoma
HCT-15 colon = system: HCT-15 colon

SMILES | growth (NCI-H226 lung) | growth (NCI-H322M lung) [%] | growth (HOP-62 NSCLC) | growth (NCI-H460 lung) | growth (HOP-92 NSCLC) | growth (NCI-H522 lung) | growth (A549/ATCC NSCLC) | growth (786-0 renal) | growth (COLO 205 colon) | growth (DU-145 prostate) | growth (K-562 leukemia) | growth (MALME-3M melanoma) | growth (MDA-MB-231 breast) | growth (RXF 393 renal) | growth (SF-268 CNS) | growth (SF-295 CNS) [%] | growth (SF-539 CNS) | growth (UACC-257 melanoma) [%] | growth (M14 melanoma) | growth (HCT-15 colon)
N#Cc1c(-c2ccc(Cl)cc2)nc(SCc2ccc([N+](=O)[O-])cc2)nc1N1CCNCC1 | 85.2% | 40.5 | 57.1% | -66.6% (active) | -8.29% (active) | 64.1% | 5.31% (active) | -50% (active) | -82% (active) | 0.384% (active) | -32.2% (active) | 48.4% | -77.7% (active) | -4.17% (active) | 35.3% | 78.9 | -23% (active) | 43.5 | -81% (active) | 1.91% (active)
COc1cc(/C=C/C(=O)c2cc(OC)c(OC)c(OC)c2)ccc1Oc1nc(NCCO)nc(N2CCOCC2)n1 | -1.45% (active) | 24 | 1.11% (active) | -51.6% (active) | 13.5% | -11.1% (active) | 6.84% (active) | -5.28% (active) | – | 12.6% | 8.97% (active) | 29% | 19.4% | -25.7% (active) | 9.81% (active) | 12.6 | -5.48% (active) | 47.8 | -19.1% (active) | -9.13% (active)
Nc1c(C(=O)Nc2ccc(Cl)cc2)sc2nc(-c3cnccn3)cc(-c3cccs3)c12 | 13.2% | 70.2 | 44.4% | 63.1% | 52.6% | 93% | 68.8% | 71.2% | 95.7% | 70.3% | 40.5% | 91.2% | 72.9% | 61.5% | 47.2% | 59 | 12.2% | 81.5 | 89.2% | 62.5%
Clc1ccc2c(NCCCN3CCOCC3)c3oc4ccccc4c3nc2c1 | 45.3% | 37.8 | 66.5% | 13.8% | 48.7% | 43.1% | 44.3% | 28.3% | – | 31.3% | 13.2% | 40.6% | 33.8% | 29.1% | 48.6% | 31.3 | 26.5% | 87.4 | 42.7% | 21.6%
CCN1CCN(S(=O)(=O)c2oc(-c3ccc(Cl)cc3)nc2C#N)CC1 | 106% | 96.5 | 108% | 105% | 36.7% | -63% (active) | 95.6% | -49.7% (active) | 65.5% | 81.7% | – | -53.6% (active) | 26.7% | -60.2% (active) | 112% | 108 | 53.1% | 89.9 | -50.6% (active) | -35.5% (active)
COc1cc(/C=C/C(=O)c2ccc(C(F)(F)F)cc2)ccc1Oc1nc(NCCO)nc(N2CCOCC2)n1 | 89.2% | 101 | 90.2% | 98.7% | 95% | 86.8% | 91.6% | 100% | – | 101% | 6.49% (active) | 85.7% | 92.9% | 90.8% | 87.3% | 96 | 98.2% | 97.4 | 97.6% | 70.5%
N#Cc1c(-c2ccc(Cl)cc2)nc(SCc2ccc(F)cc2)nc1N1CCNCC1 | 101% | 76.7 | 80.8% | -70.2% (active) | 6.64% (active) | 94.1% | 60.2% | 62.5% | -27.2% (active) | 61% | -34.5% (active) | 88.3% | 16.2% | 58.5% | 73.3% | 96.8 | 75.9% | 86.4 | 72.8% | 1.29% (active)
O=C(CSc1nc2sc3c(c2c(=O)n1-c1ccc(Cl)cc1)CCCC3)N/N=C/c1ccc(F)cc1 | 113% | 104 | 105% | 81.4% | 97.3% | 100% | 88.1% | 98.9% | 117% | 82.1% | 45.4% | 100% | 86.2% | 118% | 102% | 106 | 102% | 109 | 90.5% | 73.9%

Reference: PubChem BioAssay (NCI)
